Assay results as given in PubChem BioAssay (Tox21).
Inconclusive results are not listed. Entries that show only a call come without a potency. Active and inactive are the calls of the source. Calls come from the whole dose curve; as a rule, active = well fitted cell-killing curve with a large enough effect in the repeat runs; inconclusive = weak or mixed curves, or effect the other way; inactive = flat fitted curve, though single readings scatter.

Assay: qHTS assay to identify small molecule agonists of the constitutive androstane receptor (CAR) signaling pathway - cell viability counter screen (AID 1224836); note: nearly all actives have a fitted effect of over 45% in size
Conditions: HepG2-CYP2B6-hCAR viability, CellTiter-Fluor, 23 h, PK11195 added to every well; series mostly up to 92.4 µM
Excerpt: U.S. Tox21 Program National Center for Advancing Translational Sciences [NCATS] NIH Chemical Genomics Center [NCGC] U.S. Environmental Protection Agency [EPA] National Institutes of Environmental Health Sciences [NIEHS] National Toxicology Program [NTP] U.S. Food and Drug Administration [FDA] Tox21 Assay Overview: The constitutive androstane receptor (CAR) is a nuclear receptor which regulates multiple drug metabolizing enzymes (DMEs) and transporters. Activating CAR will generally increase the transcription and subsequent translation of CYP2B6 and CYP3A4. These two DMEs represent about 50% of the drug metabolizing potential in the body. […] Recently, there have also been studies performed indicating CARs role in energy metabolism and cancer therapy. Therefore, inducing CARs activity could have a potential effect on diabetes and cancer. Identifying environmental toxins and compounds which modulate CAR, through the use of the Tox21 10K compound collection, will be an important step in determining the toxicity and potential therapeutic effects these factors will have on the human body. To differentiate true CAR agonists from cytotoxic substances, the assay is multiplexed with a cell viability assay.
Tox21 Assay Protocol Summary: A double-stable (hCAR and CYP2B6-2.2kb) transfected cell line, derived from human hepatoma (HepG2) cells, was utilized for the duration of the quantitative high-throughput screens. The HepG2-CYP2B6-hCAR cells were dispensed at 2500 cells/4 uL/well in 1536-well white solid bottom plates using a Multidrop Combi. After the assay plates were incubated at 37 C/5% CO2 for 4 hrs, 23 nL of compounds at 15 concentrations (from 5-48 columns) or positive control (from 1 to 4 columns) were transferred to the assay plates using a Pintool station. One uL of PK11195 (final concentration = 0.75 uM) was added, using a Flying Reagent Dispenser, inside each well. After a 23 hr incubation period at 37 C/5% CO2, 1 uL of CellTiter-Fluor reagent was added into each well of the assay plates using a Flying Reagent Dispenser. The fluorescence intensity in the plates was then measured using a ViewLux plate reader.

| SMILES | Potency |
| --- | --- |
| Nc1cccc(Cl)c1 | inactive |
| OCc1ccco1 | inactive |
| CNC(=O)O/N=C/C(C)(C)S(C)(=O)=O | inactive |
| C/C=C/c1ccc2c(c1)OCO2 | inactive |
| N#Cc1ccccn1 | inactive |
| [N-]=[N+]=CC(=O)OC[C@H](N)C(=O)O | inactive |
| CC(=O)/C=C/c1ccccc1 | inactive |
| Cc1cccc(N)c1 | inactive |
| Cc1ccc(N=C=O)cc1N=C=O | inactive |
| O=C(O)Cc1ccccc1 | inactive |
| COP(=S)(OC)Oc1ccc(SC)c(C)c1 | inactive |
| O=C/C=C/c1ccccc1 | inactive |
| O=C(O)COc1ccccc1 | inactive |
| Nc1ccc([As](=O)(O)O)cc1 | inactive |
| O=C(O)CCCc1ccc(N(CCCl)CCCl)cc1 | inactive |
| Nc1cc(Cl)cc(Cl)c1 | inactive |
| Cc1ccccc1N | inactive |
| COc1cc(-c2ccc(N)c(OC)c2)ccc1N | inactive |
| Cc1ccc(N)cc1 | inactive |
| N#Cc1cccc(C#N)c1 | inactive |

| SMILES | Potency |
| --- | --- |
| Clc1cnc(Oc2ccc(Oc3ncc(Cl)cc3Cl)cc2)c(Cl)c1 | inactive |
| c1ccc2c(c1)CCCC2 | inactive |
| CNc1cnn(-c2cccc(C(F)(F)F)c2)c(=O)c1Cl | inactive |
| CCNc1nc(Cl)nc(NC(C)C)n1 | inactive |
| CC12CC1(C)C(=O)N(c1cc(Cl)cc(Cl)c1)C2=O (stereo not given) | inactive |
| CNC(=O)Oc1cccc2ccccc12 | inactive |
| CC(C)(C)C(=O)CCl | inactive |
| CC(C)CCCCCCOC(=O)c1ccccc1C(=O)OCCCCCCC(C)C | inactive |
| O=C(O)C1C(C(=O)O)C2(Cl)C(Cl)=C(Cl)C1(Cl)C2(Cl)Cl (stereo not given) | inactive |
| CCCOC(=O)c1ccccc1C(=O)OCCC | inactive |
| COC(C)(C)CCCC(C)C/C=C/C(C)=C/C(=O)OC(C)C (stereo not given) | inactive |
| CN1C(=O)CCS(=O)(=O)C1c1ccc(Cl)cc1 (stereo not given) | inactive |
| N#CN=C(N)N | inactive |
| C=CC(=O)OCC(CC)CCCC (stereo not given) | inactive |
| CN(C)NC(=O)CCC(=O)O | inactive |
| Cc1cc(O)ccc1Cl | inactive |
| CN(C)C(=O)C(c1ccccc1)c1ccccc1 | inactive |
| C[C@]12CC[C@H](O)CC1=CC[C@@H]1[C@@H]2CC[C@]2(C)C(=O)CC[C@@H]12 | inactive |
| ClCCOCCCl | inactive |
| CCOP(=S)(OCC)Oc1cc(C)nc(C(C)C)n1 | inactive |
